1 sequence from publication PMC7862700, “An all-to-all approach to the identification of sequence-specific readers for epigenetic DNA modifications on cytosine” can be followed below.

Assay in all cases: DAPPL (digital affinity profiling via proximity ligation, sequencing); 10 mM Tris-HCl pH 7.5, 50 mM NaCl, 1 mM DTT, 4% glycerol, room temperature, 30 min; GST-TFs on glutathione beads, 16-mer random dsDNA library, 0.1% formaldehyde crosslink after washing; high values mean tight binding
For one test, the target named is T1, FEV (Homo sapiens, UniProt Q99581 1-238).
T1 sequence: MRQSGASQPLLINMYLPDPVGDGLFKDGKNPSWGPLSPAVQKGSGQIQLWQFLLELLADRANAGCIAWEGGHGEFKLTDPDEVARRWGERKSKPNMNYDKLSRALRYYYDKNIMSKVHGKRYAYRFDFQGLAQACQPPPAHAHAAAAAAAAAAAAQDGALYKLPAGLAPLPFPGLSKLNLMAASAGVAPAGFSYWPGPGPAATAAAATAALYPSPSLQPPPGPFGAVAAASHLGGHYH
The conditions noted are these: protein: recombinant; tags: N-terminal GST; dsDNA, one strand shown. Summed up: (§1)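 Each value of binding signal is a hexamer's read frequency for a factor divided by the same hexamer's frequency in the tag-only sample. Barcoded, bead-captured GST fusions of human transcription factors made in yeast were pooled with that sample and incubated with 200 nmole of a random double-stranded 16-mer DNA library in Tris/NaCl/DTT/glycerol buffer at room temperature for 30 min. Washing, 0.1% formaldehyde crosslinking, proximity ligation, PCR and Illumina NextSeq500 sequencing followed.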

For a further test, the target named is ETV5 (Homo sapiens, UniProt P41161 1-510). The conditions noted are these: protein: recombinant; tags: N-terminal GST; dsDNA, one strand shown. Summed up: as §1
Sequence of ETV5 (P41161 whole entry): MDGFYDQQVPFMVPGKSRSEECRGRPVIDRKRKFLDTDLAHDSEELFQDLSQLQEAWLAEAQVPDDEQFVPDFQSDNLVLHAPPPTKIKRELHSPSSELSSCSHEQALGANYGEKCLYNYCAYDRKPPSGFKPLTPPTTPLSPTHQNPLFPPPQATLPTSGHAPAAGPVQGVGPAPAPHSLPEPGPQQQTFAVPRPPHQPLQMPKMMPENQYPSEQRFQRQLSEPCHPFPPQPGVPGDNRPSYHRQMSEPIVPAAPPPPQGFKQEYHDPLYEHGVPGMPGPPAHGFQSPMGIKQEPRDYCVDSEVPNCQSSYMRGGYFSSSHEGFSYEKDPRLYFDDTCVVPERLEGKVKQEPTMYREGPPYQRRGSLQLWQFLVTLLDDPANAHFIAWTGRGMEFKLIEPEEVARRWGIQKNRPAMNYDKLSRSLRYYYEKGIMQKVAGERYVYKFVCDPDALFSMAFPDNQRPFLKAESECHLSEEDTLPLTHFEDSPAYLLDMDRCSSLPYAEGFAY
Another test has as its target HSF1 (Homo sapiens, UniProt Q00613 1-529). The conditions noted are these: protein: recombinant; tags: N-terminal GST; chain copies: 3; dsDNA, one strand shown. Summed up: as §1
The target in another test is T2, SPIC (Homo sapiens, UniProt Q8N5J4 1-248).
T2 sequence: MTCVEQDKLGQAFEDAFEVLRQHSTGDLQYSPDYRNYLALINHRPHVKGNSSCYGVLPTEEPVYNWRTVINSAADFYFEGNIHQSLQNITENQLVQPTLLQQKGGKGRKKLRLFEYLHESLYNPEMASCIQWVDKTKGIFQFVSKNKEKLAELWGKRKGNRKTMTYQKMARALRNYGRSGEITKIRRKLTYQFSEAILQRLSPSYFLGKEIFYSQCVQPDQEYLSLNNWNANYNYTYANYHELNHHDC
The conditions noted are these: protein: recombinant; tags: N-terminal GST; dsDNA, one strand shown. Summed up: as §1

Another test concerns the target ELF4 (Homo sapiens, UniProt Q99607 1-663). The conditions noted are these: protein: recombinant; tags: N-terminal GST; dsDNA, one strand shown. Summed up:
as §1

For the next test, the target named is T3, ELK4 (Homo sapiens, UniProt P28324-2 1-405).
T3 sequence: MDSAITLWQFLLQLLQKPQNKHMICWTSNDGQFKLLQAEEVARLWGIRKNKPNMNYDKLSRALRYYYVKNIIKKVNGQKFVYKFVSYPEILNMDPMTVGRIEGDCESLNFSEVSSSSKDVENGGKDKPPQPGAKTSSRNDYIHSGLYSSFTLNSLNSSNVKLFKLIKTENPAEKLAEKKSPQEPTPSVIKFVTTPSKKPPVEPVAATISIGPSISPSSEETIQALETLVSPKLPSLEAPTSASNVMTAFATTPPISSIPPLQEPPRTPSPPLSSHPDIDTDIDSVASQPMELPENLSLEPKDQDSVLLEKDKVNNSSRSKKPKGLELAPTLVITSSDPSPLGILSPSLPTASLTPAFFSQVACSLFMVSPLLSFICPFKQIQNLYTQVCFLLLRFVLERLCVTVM
The conditions noted are these: protein: recombinant; tags: N-terminal GST; dsDNA, one strand shown. Summed up: as §1

A further test deals with T4, ETV2 (Homo sapiens, UniProt O00321 1-342).
T4 sequence: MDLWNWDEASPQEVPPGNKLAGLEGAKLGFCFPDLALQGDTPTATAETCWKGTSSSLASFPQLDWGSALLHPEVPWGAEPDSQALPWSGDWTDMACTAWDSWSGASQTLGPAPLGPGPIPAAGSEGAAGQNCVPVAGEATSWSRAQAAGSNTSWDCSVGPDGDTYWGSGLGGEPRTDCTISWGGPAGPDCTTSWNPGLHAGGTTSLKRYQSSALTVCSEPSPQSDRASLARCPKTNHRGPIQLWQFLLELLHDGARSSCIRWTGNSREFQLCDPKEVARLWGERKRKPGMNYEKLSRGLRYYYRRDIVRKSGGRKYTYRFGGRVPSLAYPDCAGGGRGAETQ
The conditions noted are these: protein: recombinant; tags: N-terminal GST; dsDNA, one strand shown. Summed up: as §1

The target in a further test is T5, ELF3 (Homo sapiens, UniProt P78545 1-371).
T5 sequence: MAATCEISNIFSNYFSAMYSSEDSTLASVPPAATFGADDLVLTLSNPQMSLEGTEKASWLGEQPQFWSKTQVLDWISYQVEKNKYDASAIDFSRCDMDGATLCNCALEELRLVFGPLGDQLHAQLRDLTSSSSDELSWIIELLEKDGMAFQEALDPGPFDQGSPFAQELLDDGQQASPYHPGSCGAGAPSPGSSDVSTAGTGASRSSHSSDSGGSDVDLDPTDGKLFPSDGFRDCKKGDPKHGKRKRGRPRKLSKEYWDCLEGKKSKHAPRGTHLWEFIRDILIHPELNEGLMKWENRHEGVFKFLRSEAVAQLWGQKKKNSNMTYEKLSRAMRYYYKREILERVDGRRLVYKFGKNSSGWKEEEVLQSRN
The conditions noted are these: protein: recombinant; tags: N-terminal GST; dsDNA, one strand shown. An outline of the steps: as §1

Another test deals with CRX (Homo sapiens, UniProt O43186 1-299). The conditions noted are these: protein: recombinant; tags: N-terminal GST; dsDNA, one strand shown. An outline of the steps: as §1
Sequence of CRX (O43186 whole entry): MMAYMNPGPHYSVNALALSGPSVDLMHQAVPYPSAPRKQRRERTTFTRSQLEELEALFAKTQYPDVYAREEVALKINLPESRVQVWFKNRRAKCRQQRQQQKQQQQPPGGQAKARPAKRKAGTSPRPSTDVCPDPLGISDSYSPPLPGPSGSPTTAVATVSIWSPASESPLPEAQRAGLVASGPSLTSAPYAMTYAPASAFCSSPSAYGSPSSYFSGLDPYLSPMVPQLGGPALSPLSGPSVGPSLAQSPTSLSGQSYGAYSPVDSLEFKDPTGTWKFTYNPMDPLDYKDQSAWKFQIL
For a further test, the target named is ETV1 (Homo sapiens, UniProt P50549 1-477). The conditions noted are these: protein: recombinant; tags: N-terminal GST; dsDNA, one strand shown. Summed up: as §1
Sequence of ETV1 (P50549 whole entry): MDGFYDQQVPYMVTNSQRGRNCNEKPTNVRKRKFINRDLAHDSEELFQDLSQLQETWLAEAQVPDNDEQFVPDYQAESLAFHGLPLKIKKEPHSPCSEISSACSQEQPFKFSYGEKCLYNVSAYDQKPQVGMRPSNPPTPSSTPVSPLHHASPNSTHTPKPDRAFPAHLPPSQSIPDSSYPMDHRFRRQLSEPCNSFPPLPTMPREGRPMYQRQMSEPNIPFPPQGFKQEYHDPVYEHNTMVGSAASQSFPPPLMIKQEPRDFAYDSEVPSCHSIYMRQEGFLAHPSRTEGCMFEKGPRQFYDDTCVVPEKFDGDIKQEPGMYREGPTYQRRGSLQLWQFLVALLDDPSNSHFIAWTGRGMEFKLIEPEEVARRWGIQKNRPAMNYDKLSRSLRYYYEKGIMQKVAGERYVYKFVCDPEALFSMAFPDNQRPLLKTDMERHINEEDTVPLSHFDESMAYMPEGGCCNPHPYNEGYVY
The next test deals with T6, ERF (Homo sapiens, UniProt P50548 1-548).
T6 sequence: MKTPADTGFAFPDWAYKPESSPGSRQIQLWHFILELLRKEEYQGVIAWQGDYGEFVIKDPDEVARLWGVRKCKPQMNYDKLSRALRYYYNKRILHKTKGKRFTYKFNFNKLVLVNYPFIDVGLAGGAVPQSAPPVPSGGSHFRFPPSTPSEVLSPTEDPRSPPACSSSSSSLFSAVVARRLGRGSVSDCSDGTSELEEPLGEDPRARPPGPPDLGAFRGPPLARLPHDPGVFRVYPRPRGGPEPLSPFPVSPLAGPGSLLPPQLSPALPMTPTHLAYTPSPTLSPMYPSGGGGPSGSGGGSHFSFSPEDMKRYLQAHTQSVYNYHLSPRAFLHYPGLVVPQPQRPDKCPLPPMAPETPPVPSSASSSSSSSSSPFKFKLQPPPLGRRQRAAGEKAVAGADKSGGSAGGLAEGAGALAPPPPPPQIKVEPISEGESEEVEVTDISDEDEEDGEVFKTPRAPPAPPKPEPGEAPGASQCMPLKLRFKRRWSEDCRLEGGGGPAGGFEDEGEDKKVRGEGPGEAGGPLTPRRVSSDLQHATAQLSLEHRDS
The conditions noted are these: protein: recombinant; tags: N-terminal GST; dsDNA, one strand shown. An outline of the steps:
as §1

In another test the target is T7, ETV3L (Homo sapiens, UniProt Q6ZN32 1-361).
T7 sequence: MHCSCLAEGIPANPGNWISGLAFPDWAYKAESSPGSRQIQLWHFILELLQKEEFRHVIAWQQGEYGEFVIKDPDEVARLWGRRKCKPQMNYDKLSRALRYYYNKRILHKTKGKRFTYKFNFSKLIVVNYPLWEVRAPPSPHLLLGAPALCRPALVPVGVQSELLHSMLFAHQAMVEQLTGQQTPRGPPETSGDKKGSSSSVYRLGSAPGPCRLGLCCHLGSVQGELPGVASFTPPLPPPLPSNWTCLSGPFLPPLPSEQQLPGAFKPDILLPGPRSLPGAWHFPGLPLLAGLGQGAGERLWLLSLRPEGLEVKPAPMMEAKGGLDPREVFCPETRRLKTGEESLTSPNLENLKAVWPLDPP
The conditions noted are these: protein: recombinant; tags: N-terminal GST; dsDNA, one strand shown. An outline of the steps: as §1

The target in the next test is T8, ETS2 (Homo sapiens, UniProt P15036 1-469).
T8 sequence: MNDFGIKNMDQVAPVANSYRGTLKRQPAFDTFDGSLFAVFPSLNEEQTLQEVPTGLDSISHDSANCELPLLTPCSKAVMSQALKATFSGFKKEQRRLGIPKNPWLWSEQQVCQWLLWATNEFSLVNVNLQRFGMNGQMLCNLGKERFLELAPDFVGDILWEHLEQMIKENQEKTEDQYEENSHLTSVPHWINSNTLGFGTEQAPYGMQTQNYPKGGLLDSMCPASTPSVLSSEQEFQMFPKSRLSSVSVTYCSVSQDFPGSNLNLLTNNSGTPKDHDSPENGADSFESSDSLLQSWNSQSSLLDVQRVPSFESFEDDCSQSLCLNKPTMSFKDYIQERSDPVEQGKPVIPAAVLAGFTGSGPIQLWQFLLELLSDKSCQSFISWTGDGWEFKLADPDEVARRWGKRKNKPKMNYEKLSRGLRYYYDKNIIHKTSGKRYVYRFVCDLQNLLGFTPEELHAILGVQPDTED
The conditions noted are these: protein: recombinant; tags: N-terminal GST; dsDNA, one strand shown. Summed up:
as §1

The target of a further test is T9, SPDEF (Homo sapiens, UniProt O95238 1-335).
T9 sequence: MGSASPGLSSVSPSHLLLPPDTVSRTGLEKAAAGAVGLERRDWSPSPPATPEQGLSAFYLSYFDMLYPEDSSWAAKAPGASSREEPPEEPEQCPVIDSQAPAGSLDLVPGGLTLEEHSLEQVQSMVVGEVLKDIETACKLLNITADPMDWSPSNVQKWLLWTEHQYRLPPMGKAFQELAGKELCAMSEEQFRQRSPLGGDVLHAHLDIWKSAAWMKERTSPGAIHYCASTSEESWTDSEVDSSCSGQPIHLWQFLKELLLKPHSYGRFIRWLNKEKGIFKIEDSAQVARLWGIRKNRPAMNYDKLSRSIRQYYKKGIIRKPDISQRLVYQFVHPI
The conditions noted are these: protein: recombinant; tags: N-terminal GST; dsDNA, one strand shown. Summed up:
as §1

Another test concerns the target T10, ETV7 (Homo sapiens, UniProt Q9Y603 1-341).
T10 sequence: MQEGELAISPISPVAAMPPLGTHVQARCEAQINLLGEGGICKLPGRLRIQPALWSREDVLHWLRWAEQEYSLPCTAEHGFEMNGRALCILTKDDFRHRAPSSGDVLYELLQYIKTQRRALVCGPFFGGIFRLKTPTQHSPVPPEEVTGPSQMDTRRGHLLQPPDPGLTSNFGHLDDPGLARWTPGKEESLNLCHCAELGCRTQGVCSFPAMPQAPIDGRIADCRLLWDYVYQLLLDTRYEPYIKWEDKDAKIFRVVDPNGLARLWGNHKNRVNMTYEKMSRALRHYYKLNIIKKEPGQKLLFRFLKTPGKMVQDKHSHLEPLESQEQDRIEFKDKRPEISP
The conditions noted are these: protein: recombinant; tags: N-terminal GST; dsDNA, one strand shown. Summed up: as §1

For a further test, the target named is T11, ELF5 (Homo sapiens, UniProt Q9UKW6-2 1-255).
T11 sequence: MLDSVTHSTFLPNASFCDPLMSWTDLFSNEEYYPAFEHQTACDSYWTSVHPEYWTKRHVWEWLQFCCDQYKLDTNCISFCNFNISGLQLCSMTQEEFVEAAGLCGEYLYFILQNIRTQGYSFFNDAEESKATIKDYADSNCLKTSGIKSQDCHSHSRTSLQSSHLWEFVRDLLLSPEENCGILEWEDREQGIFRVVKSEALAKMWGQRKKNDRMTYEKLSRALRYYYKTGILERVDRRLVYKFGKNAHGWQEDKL
The conditions noted are these: protein: recombinant; tags: N-terminal GST; dsDNA, one strand shown. Summed up:
as §1

For the next test, the target named is T12, ETV3 (Homo sapiens, UniProt P41162-2 1-143).
T12 sequence: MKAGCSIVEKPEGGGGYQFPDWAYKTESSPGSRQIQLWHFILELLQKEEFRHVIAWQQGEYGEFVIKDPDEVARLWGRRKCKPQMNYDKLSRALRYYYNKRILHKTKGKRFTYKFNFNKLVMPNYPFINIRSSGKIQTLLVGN
The conditions noted are these: protein: recombinant; tags: N-terminal GST; dsDNA, one strand shown. An outline of the steps:
as §1

Another test has as its target ETV6 (Homo sapiens, UniProt P41212 1-452). The conditions noted are these: protein: recombinant; tags: N-terminal GST; dsDNA, one strand shown. Summed up: as §1

Sequence of HSF1 (Q00613 whole entry): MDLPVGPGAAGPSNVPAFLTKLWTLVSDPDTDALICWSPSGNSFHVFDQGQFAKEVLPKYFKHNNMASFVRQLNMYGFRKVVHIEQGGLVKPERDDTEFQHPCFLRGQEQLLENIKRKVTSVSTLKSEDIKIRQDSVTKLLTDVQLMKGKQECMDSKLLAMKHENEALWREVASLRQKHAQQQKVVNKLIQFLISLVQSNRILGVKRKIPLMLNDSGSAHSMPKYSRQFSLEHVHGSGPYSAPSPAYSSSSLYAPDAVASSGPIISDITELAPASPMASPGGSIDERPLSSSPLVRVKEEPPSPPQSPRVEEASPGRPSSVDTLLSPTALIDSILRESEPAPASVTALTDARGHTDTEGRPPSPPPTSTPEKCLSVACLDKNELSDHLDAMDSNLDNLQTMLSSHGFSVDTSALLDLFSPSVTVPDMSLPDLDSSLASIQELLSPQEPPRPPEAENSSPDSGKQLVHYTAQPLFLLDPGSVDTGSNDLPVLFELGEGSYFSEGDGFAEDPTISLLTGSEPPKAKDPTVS
Sequence of ELF4 (Q99607 whole entry): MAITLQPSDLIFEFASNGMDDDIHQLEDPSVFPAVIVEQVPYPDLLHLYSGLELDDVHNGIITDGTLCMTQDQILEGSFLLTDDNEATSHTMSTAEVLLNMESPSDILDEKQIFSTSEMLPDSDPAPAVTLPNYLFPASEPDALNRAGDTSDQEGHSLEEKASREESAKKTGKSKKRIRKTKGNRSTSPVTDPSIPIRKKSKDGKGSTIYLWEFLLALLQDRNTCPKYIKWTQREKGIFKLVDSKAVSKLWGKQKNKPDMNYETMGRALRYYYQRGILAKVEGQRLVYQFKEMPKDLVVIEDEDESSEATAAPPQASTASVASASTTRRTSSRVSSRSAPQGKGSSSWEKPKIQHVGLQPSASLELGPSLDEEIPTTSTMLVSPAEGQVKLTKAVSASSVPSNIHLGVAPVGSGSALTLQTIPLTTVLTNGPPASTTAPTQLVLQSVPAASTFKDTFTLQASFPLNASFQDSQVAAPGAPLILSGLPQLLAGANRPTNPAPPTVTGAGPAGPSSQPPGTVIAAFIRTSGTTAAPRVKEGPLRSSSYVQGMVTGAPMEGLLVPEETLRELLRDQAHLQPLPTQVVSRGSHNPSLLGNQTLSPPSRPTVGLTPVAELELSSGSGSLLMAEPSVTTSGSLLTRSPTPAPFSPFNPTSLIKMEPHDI
Sequence of ETV6 (P41212 whole entry): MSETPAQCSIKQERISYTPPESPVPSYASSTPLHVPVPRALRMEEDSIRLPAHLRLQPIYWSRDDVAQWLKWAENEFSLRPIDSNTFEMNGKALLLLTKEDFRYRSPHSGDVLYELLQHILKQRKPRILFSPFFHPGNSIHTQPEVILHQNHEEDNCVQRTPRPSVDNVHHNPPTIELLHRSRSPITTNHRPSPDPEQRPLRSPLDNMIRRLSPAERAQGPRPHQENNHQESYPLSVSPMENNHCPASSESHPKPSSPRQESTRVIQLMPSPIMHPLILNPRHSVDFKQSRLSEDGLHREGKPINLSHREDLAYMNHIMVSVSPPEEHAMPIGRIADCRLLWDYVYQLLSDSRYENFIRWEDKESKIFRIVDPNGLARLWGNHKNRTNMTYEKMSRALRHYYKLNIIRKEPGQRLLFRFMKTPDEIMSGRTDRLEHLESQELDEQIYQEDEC

Consider CTCCAC, for which the binding signal in the test with FEV is 1.42 fold enrichment (6-mer frequency, TF over GST control); with ETV5 it was 1.42 fold enrichment (6-mer frequency, TF over GST control); with HSF1, 1.26 fold enrichment (6-mer frequency, TF over GST control); with SPIC, 1.17 fold enrichment (6-mer frequency, TF over GST control); in the test with ELF4, 1.4 fold enrichment (6-mer frequency, TF over GST control); with ELK4 it was 1.46 fold enrichment (6-mer frequency, TF over GST control). The binding signal with ETV2 is 1.3 fold enrichment (6-mer frequency, TF over GST control); with ELF3, 1.27 fold enrichment (6-mer frequency, TF over GST control); with CRX, 1.17 fold enrichment (6-mer frequency, TF over GST control); with ETV1, 1.25 fold enrichment (6-mer frequency, TF over GST control); with ERF, 1.31 fold enrichment (6-mer frequency, TF over GST control); in the test with ETV3L, 1.45 fold enrichment (6-mer frequency, TF over GST control). In addition, the binding signal in the test with ETS2 is 1.43 fold enrichment (6-mer frequency, TF over GST control); in the test with SPDEF, 1.27 fold enrichment (6-mer frequency, TF over GST control); in the test with ETV7, 1.39 fold enrichment (6-mer frequency, TF over GST control); with ELF5, 1.35 fold enrichment (6-mer frequency, TF over GST control); with ETV3, 1.3 fold enrichment (6-mer frequency, TF over GST control); in the test with ETV6, 1.26 fold enrichment (6-mer frequency, TF over GST control).
